The structures appear in SMILES notation. The whole screen tested about 350,000 compounds, of which about 2,300 (0.66%) were called active.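 How the source made its calls: active means mean inhibition of at least 50% after viability correction, with every replicate also passing that limit; inconclusive means mean reaches 50% but only one of two replicates passes; inactive means the rest.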 For the sample, actives were picked, then their nearest neighbours and some compounds at random.

In general, inhibition refers to the drop in the measured response relative to a control, in per cent.

This assay is described as follows: EWS/Fli-driven NR0B1 reporter inhibitors, primary screen, A673 cells, NR0B1 luciferase, luminescence, MLPCN library (AID 651661).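 Further: firefly luciferase signal divided by Alamar Blue viability fluorescence both relative to DMSO.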 The following applies: viability-normalised, at 12.6 µM, hits give high values.
For `O=C(c1ccccc1)N1CC(=O)N2[C@@H](CO)[C@H](c3ccc(C#CC4CC4)cc3)[C@@H]2C1`, the inhibition is -6.36% (inactive).
On to `CC(=O)N(C)C[C@@H]1Oc2ncc(C#Cc3ccc(F)cc3)cc2C(=O)N([C@H](C)CO)C[C@@H]1C`, for which the inhibition is -7.39% (inactive).
For `O=C(C[C@H]1C=C[C@@H](NC(=O)NC2CCCCC2)[C@@H](CO)O1)NCc1ccc(Cl)cc1` the value was -5.17% (inactive).
For `COc1ccccc1-n1c(CNC(=O)c2ccccc2)nnc1SCC(=O)Nc1nnc(C)s1` the value was 4.12% (inactive); for `Nc1c(C(=O)Nc2ccc3c(c2)OCCO3)nnn1Cc1ccccc1`, -100% (inactive); for `CC(C)CNC(=O)C(=O)Nc1ccc(N(C)C)cc1`, -41.5% (inactive).
The figure for `CC(C)(C)[S@](=O)N1Cc2cc(C(=O)N3CCCCC3)nc(-c3cccc(Br)c3)c2[C@@H]1CCO` is 0.582% (inactive); for `C[C@@H]1CCCCO[C@@H](CN(C)C(=O)NC2CCCCC2)[C@@H](C)CN([C@H](C)CO)C(=O)c2cc(NC(=O)CCCCCC(=O)Nc3ccccc3N)ccc2O1` it is -0.378% (inactive).
Take `CC(C)(C)OC(=O)N(Cc1ccccc1)Cc1ccc(OCc2cccc(NC(=O)c3ccccc3)c2)cc1`: the inhibition is 11.8% (inactive).
The figure for `C[C@H](CO)N1C[C@H](C)[C@H](CN(C)C(=O)NC2CCCCC2)Oc2ccc(NC(=O)CCCN(C)C)cc2CC1=O` is -7.51% (inactive); for `O=C1/C(=C/c2ccc(F)cc2)SC(=S)N1CCCC(=O)N1CCCCC1CCO` (stereo unspecified) it is -2.88% (inactive).
For `COc1ccc(-c2cc(NC=O)c3ncc(-c4cc(OC)c(OC)c(OC)c4)n3c2)c(OC)c1` the value was 52.4% (active).
For `COC(=O)C[C@H]1CC[C@H]2[C@@H](COc3ccc(NC(=O)Nc4cccc(F)c4)cc3C(=O)N2C)O1` the value was -0.36% (inactive); for `Cc1cc(C)nc(S/C=C/C(=O)c2ccccc2)n1`, 50.2% (active); for `COCC#Cc1ccc([C@@H]2[C@H](CO)N3C(=O)CN(C(=O)C4CCC4)C[C@@H]23)cc1`, -1.21% (inactive).
As to `COc1ccc(CNS(=O)(=O)c2cc(Br)ccc2Br)cc1`, the inhibition is -12% (inactive).
Consider `COc1ccccc1-c1ccc2n(c1=O)C[C@@H]1[C@@H](CO)[C@H](C(=O)NCc3ccccc3Cl)N[C@H]21`, for which the inhibition was -17.8% (inactive).
As for `Cc1noc(C)c1NC(=O)Nc1ccc2c(c1)CC(=O)N([C@H](C)CO)C[C@@H](C)[C@@H](CN(C)Cc1ccncc1)O2`, the inhibition was -1.93% (inactive).
`COc1ccc(-c2csc3ncnc(N4CCN(S(=O)(=O)c5ccccc5C#N)CC4)c23)cc1`: the inhibition is 22.1% (inactive).
The figure for `O=C(C[C@H]1C[C@@H]2c3cc(NC(=O)c4cccnc4)ccc3O[C@@H]2[C@@H](CO)O1)NCc1ccccc1F` is 6.33% (inactive); for `Cc1nnc(NC(=O)CSc2nccn2-c2cccc(C)c2C)s1` it is 60.5% (active); for `Cc1csc(NC(=O)c2ccc(-c3ccc(Cl)cc3Cl)o2)n1` it is -14% (inactive).
Regarding `CCOc1cc2[nH]c(=S)n(Cc3ccc(C(=O)N4CCN(C)CC4)cc3)c(=O)c2cc1OCC`, the inhibition is 67.5% (active).
For `COc1ccc(-c2nc(CCNC(=O)c3ccc(Br)o3)cs2)cc1` the value was -1.15% (inactive).
For `Cn1cnc(S(=O)(=O)N[C@H]2C=C[C@H](CC(=O)NCC3CCCCC3)O[C@@H]2CO)c1` the value was -0.245% (inactive).
For `COCC(=O)N1CC(=O)N2[C@H](CO)[C@@H](c3ccc(C#CC4CCCC4)cc3)[C@H]2C1`, the inhibition is -0.851% (inactive).
The figure for `COc1ccc(NC(=O)C2(C)Cc3c(-c4cccc(NC(C)=O)c4)ccnc3O2)cc1` (stereo unspecified) is 72% (active); for `C[C@@H]1CN([C@@H](C)CO)C(=O)Cc2cc(NC(=O)CCCN(C)C)ccc2O[C@@H]1CN(C)Cc1ccc(-c2ccccc2)cc1` it is 17.3% (inactive); for `O=C(NCC[C@H]1CC[C@@H](NS(=O)(=O)c2cccc(Cl)c2)[C@@H](CO)O1)c1cnccn1` it is -2.88% (inactive).
The figure for `Cc1ccc(S(=O)(=O)N(C)C[C@@H]2Oc3c(NC(=O)c4ccncc4)cccc3C(=O)N([C@@H](C)CO)C[C@@H]2C)cc1` is -2.33% (inactive); for `COc1ccc(S(=O)(=O)N(C)C[C@@H]2Oc3ccc(NC(=O)C4CC4)cc3CC(=O)N([C@@H](C)CO)C[C@H]2C)cc1` it is -1.28% (inactive).

Values taken from PubChem BioAssay AID651661 (Broad Institute, 2012).
